Source: the supplement of paper PMC8253809
Several values for one entry are separate records, joined by “and”; a condition that tells them apart may be missing. Equal entries are not always repeated.

The compounds below were run on SUDIPGXIII (diffuse intrinsic pontine glioma line) (assay: growth inhibition (% activity, log2 RLU normalised to DMSO / staurosporine); higher = more growth inhibition). Details: 33 µM.
In short: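 In triplicate, pHGG cell lines and H9-derived neural stem cells were treated for 7 days at 37 °C, 5% CO2 with approved drugs at a single final concentration of about 33 μM, added by pin tool. CellTiter-Glo luminescence, after log2 transformation, was normalised on each plate to % activity between solvent and positive control wells. Growth inhibition is reported as the median across replicates.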

Row | Compound | growth inhibition
1 | CCN[C@H]1CN(CCCOC)S(=O)(=O)c2sc(S(N)(=O)=O)cc21 | -0.696%
2 | C=C1CCC(O)CC1=CC=C1CCCC2(C)C1CCC2C(C)CCCC(C)(C)O (stereo unspecified) | -0.781%
3 | O=c1c(-c2ccc(O)cc2)coc2cc(O)ccc12 | 0.974%
4 | CC(C)Cc1ccc(C(C)C(=O)O)cc1 (stereo unspecified) | -0.0501% and 0.956%
5 | Cn1c(CNc2ccc(C(=N)N)cc2)nc2cc(C(=O)N(CCC(=O)O)c3ccccn3)ccc21 | -0.457%
6 | CC(C)C[C@H](NC(=O)[C@H](CCc1ccccc1)NC(=O)CN1CCOCC1)C(=O)N[C@@H](Cc1ccccc1)C(=O)N[C@@H](CC(C)C)C(=O)[C@@]1(C)CO1 | 29.5%
7 | C[N+](C)(C)CCCCCC[N+](C)(C)C | 0.369%
8 | COc1cc(/C=C/C(=O)N2CCN(CC(=O)N3CCCC3)CC2)cc(OC)c1OC | -1.16%
9 | O=C(CCCN1CC=C(n2c(=O)[nH]c3ccccc32)CC1)c1ccc(F)cc1 | 0.682%
10 | Cc1nnc(C(C)C)n1C1C[C@H]2CC[C@@H](C1)N2CC[C@H](NC(=O)C1CCC(F)(F)CC1)c1ccccc1 (stereo in doubt) | -1.27%
11 | CCCCC(=O)N(Cc1ccc(-c2ccccc2-c2nnn[nH]2)cc1)[C@H](C(=O)O)C(C)C | -8.43%
12 | CCN(CC)C(=O)/C(C#N)=C/c1cc(O)c(O)c([N+](=O)[O-])c1 | 1.29%
13 | CN1CCC(=C2c3ccccc3C=Cc3ccccc32)CC1 | 1.93%
14 | CCCCC(=O)O[C@]1(C(=O)CO)[C@@H](C)C[C@H]2[C@@H]3CCC4=CC(=O)C=C[C@]4(C)[C@@]3(F)[C@@H](O)C[C@@]21C | 2.04%
15 | O=C1OC(CN2CCOCC2)CN1/N=C/c1ccc([N+](=O)[O-])o1 (stereo unspecified) | -18.3%
16 | NC[C@@H]1O[C@H](O[C@H]2[C@@H](O)[C@H](O[C@@H]3[C@@H](O)[C@H](N)C[C@H](N)[C@H]3O[C@H]3O[C@H](CN)[C@@H](O)[C@H](O)[C@H]3N)O[C@@H]2CO)[C@H](N)[C@@H](O)[C@@H]1O | -0.235%
17 | C[C@@H]1CN(c2c(F)c(F)c3c(=O)c(C(=O)O)cn(C4CC4)c3c2F)C[C@H](C)N1 | -3.56%
18 | NC[C@H]1O[C@H](O[C@H]2[C@H](O)[C@@H](O[C@H]3O[C@H](CO)[C@@H](O)[C@H](N)[C@H]3O)[C@H](N)C[C@@H]2N)[C@H](N)C[C@@H]1O | -17.5%

Row | Compound | growth inhibition
19 | Cn1c(=O)c2c(ncn2CC(O)CO)n(C)c1=O (stereo unspecified) | -0.692%
20 | C[C@@H](Oc1cc(-c2cnn(C3CCNCC3)c2)cnc1N)c1c(Cl)ccc(F)c1Cl | 1.64%
21 | CCC(=O)NCC[C@@H]1CCc2ccc3c(c21)CCO3 | 0.726%
22 | CO[C@H]1C[C@@H]2CC[C@@H](C)[C@@](O)(O2)C(=O)C(=O)N2CCCC[C@H]2C(=O)O[C@H]([C@H](C)C[C@@H]2CC[C@@H](OC(=O)C(C)(CO)CO)[C@H](OC)C2)CC(=O)[C@H](C)/C=C(\C)[C@@H](O)[C@@H](OC)C(=O)[C@H](C)C[C@H](C)/C=C/C=C/C=C/1C | -0.989%
23 | CC1(C)S[C@@H]2[C@H](NC(=O)[C@H](NC(=O)N3CCNC3=O)c3ccccc3)C(=O)N2[C@H]1C(=O)O | -0.815%
24 | NC[C@H](O)c1ccc(O)c(O)c1 | 1.73%
25 | CC[C@H](C)C(=O)O[C@H]1CCC=C2C=C[C@H](C)[C@H](CC[C@@H]3C[C@@H](O)CC(=O)O3)[C@H]21 | 28.8%
26 | CNC[C@H](O)c1cccc(O)c1 | 0.446%
27 | CC[C@@]1(O)C(=O)OCc2c1cc1n(c2=O)Cc2cc3c(CN(C)C)c(O)ccc3nc2-1 | 4.79%
28 | CC(=O)N[C@H]1[C@H]([C@H](O)[C@H](O)CO)OC(C(=O)O)=C[C@@H]1NC(=N)N | 2.15%
29 | OC[C@H]1O[C@H](O[C@]2(CCl)O[C@H](CCl)[C@@H](O)[C@@H]2O)[C@H](O)[C@@H](O)[C@H]1Cl | 0.882%
30 | C[C@]12CC[C@H](O)CC1=CC[C@@H]1[C@@H]2CC[C@]2(C)C(c3cccnc3)=CC[C@@H]12 | -1.17%
31 | CO[C@H]1O[C@@H]2O[C@@]3(C)CC[C@H]4[C@H](C)CC[C@@H]([C@H]1C)[C@@]24OO3 | 14.3%
32 | CN(C)CCOc1ccc(/C(=C(/CCCl)c2ccccc2)c2ccccc2)cc1 | -0.556%
33 | CCCCOc1ccc(OCCCN2CCOCC2)cc1 | 1.81%
34 | Cc1ccc(N(CC2=NCCN2)c2cccc(O)c2)cc1 | -1.14%
35 | COc1cc(C)c(/C=C/C(C)=C/C=C/C(C)=C/C(=O)O)c(C)c1C | 1.6%
36 | C[C@]12CCC(=O)C=C1CC[C@@H]1[C@@H]2[C@@H](O)C[C@@]2(C)[C@H]1CC[C@]2(O)C(=O)CO | 0.475%
